Measurements as given in PubChem BioAssay (NCATS).
Records with an inconclusive call do not appear. The source made the active and inactive calls. Calls come from the whole dose curve; as a rule, active = well fitted curve in the direction sought with a large enough effect; inconclusive = small, poorly fitted or top-dose-only effect, or another doubt; inactive = no such curve, though single readings can be large; an effect the other way counts as inactive or inconclusive.

Assays:
[1] = Quantitative High-Throughput drug screen in 47 multiple myeloma cell lines against the NCATS MIPE library collection: KMS21BM_JCRB cell viability assay (AID 1918974); conditions: ATP luminescence, 48 h; viability: at 45.8 µM unless noted
How it was run: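 Primary qHTS used for cherry-picking: cells at 500/well, library compounds for 48 h (37C, 5% CO2), luminescent ATP assay.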

[2] = Quantitative High-Throughput drug screen in 47 multiple myeloma cell lines against the NCATS MIPE library collection: KMS26_JCRB cell viability assay (AID 1918975); note: nearly all actives have a fitted effect of over 45% in size
How it was run: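 CellTiter-Glo luminescence (ATP) after 48 h compound exposure, 37C/5% CO2; 500 cells/well; MIPE 4.0 approved/investigational drugs pinned in; DMSO = 100%, media only = 0% viability.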

[3] = Quantitative High-Throughput drug screen in 47 multiple myeloma cell lines against the NCATS MIPE library collection: MMM1_PLB cell viability assay (AID 1918976); note: nearly all actives have a fitted effect of over 35% in size
How it was run: (§1)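 500 cells/well; MIPE 4.0 drugs pin-transferred; 48 h, 37C, 5% CO2. CellTiter-Glo, 5 min RT, luminescence. Controls: DMSO 100%, media 0%.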

[4] = Quantitative High-Throughput drug screen in 47 multiple myeloma cell lines against the NCATS MIPE library collection: MOLP8_DSMZ cell viability assay (AID 1918977); note: nearly all actives have a fitted effect of over 45% in size
How it was run: as §1

[5] = Quantitative High-Throughput drug screen in 47 multiple myeloma cell lines against the NCATS MIPE library collection: NCIH929_DSMZ cell viability assay (AID 1918978); note: nearly all actives have a fitted effect of over 35% in size
How it was run: as §1

[6] = Quantitative High-Throughput drug screen in 47 multiple myeloma cell lines against the NCATS MIPE library collection: OCIMY1_PLB cell viability assay (AID 1918979); note: nearly all actives have a fitted effect of over 35% in size
How it was run: as §1

[7] = Quantitative High-Throughput drug screen in 47 multiple myeloma cell lines against the NCATS MIPE library collection: MM1S_ATCC cell viability assay (AID 1918980); note: nearly all actives have a fitted effect of over 45% in size
How it was run: as §1

[8] = Quantitative High-Throughput drug screen in 47 multiple myeloma cell lines against the NCATS MIPE library collection: MM1R_ATCC cell viability assay (AID 1918981); note: nearly all actives have a fitted effect of over 35% in size
How it was run: as §1

[9] = Quantitative High-Throughput drug screen in 47 multiple myeloma cell lines against the NCATS MIPE library collection: LP1_DSMZ cell viability assay (AID 1918982); note: nearly all actives have a fitted effect of over 35% in size
How it was run: as §1

[10] = Quantitative High-Throughput drug screen in 47 multiple myeloma cell lines against the NCATS MIPE library collection: KMS28PE_JCRB cell viability assay (AID 1918983); note: nearly all actives have a fitted effect of over 35% in size
How it was run: as §1

[11] = Quantitative High-Throughput drug screen in 47 multiple myeloma cell lines against the NCATS MIPE library collection: KMS34_JCRB cell viability assay (AID 1918985); note: nearly all actives have a fitted effect of over 40% in size
How it was run: as §1

[12] = Quantitative High-Throughput drug screen in 47 multiple myeloma cell lines against the NCATS MIPE library collection: OCIMY7_PLB cell viability assay (AID 1918987); note: nearly all actives have a fitted effect of over 65% in size
How it was run: as §1

[13] = Quantitative High-Throughput drug screen in 47 multiple myeloma cell lines against the NCATS MIPE library collection: OCIMY5_PLB cell viability assay (AID 1918988); note: nearly all actives have a fitted effect of over 65% in size
How it was run: as §1

[14] = Quantitative High-Throughput drug screen in 47 multiple myeloma cell lines against the NCATS MIPE library collection: OPM1_PLB cell viability assay (AID 1918989); note: nearly all actives have a fitted effect of over 40% in size
How it was run: as §1

[15] = Quantitative High-Throughput drug screen in 47 multiple myeloma cell lines against the NCATS MIPE library collection: SKMM1_PLB cell viability assay (AID 1919863); conditions: SKMM1 myeloma viability, CellTiter-Glo ATP, 48 h; viability: hits give low values; note: nearly all actives have a fitted effect of over 35% in size
How it was run: as §1

[16] = Quantitative High-Throughput drug screen in 47 multiple myeloma cell lines against the NCATS MIPE library collection: U266_ATCC cell viability assay (AID 1919864); note: nearly all actives have a fitted effect of over 35% in size
How it was run: as §1

[17] = Quantitative High-Throughput drug screen in 47 multiple myeloma cell lines against the NCATS MIPE library collection: XG6_PLB cell viability assay (AID 1919865); note: nearly all actives have a fitted effect of over 40% in size
How it was run: as §1

[18] = Quantitative High-Throughput drug screen in 47 multiple myeloma cell lines against the NCATS MIPE library collection: XG1_PLB cell viability assay (AID 1919866); note: nearly all actives have a fitted effect of over 35% in size
How it was run: as §1

[19] = Quantitative High-Throughput drug screen in 47 multiple myeloma cell lines against the NCATS MIPE library collection: VP6_DJ cell viability assay (AID 1919867); note: nearly all actives have a fitted effect of over 40% in size
How it was run: as §1

[20] = Quantitative High-Throughput drug screen in 47 multiple myeloma cell lines against the NCATS MIPE library collection: L363_DSMZ cell viability assay (AID 1918984); note: nearly all actives have a fitted effect of over 40% in size
How it was run: as §1

Measured: Potency
Potency is the fitted concentration of half-maximal effect.

CC(C)(O)c1cc2nc(-c3cnc(N)nc3)nc(N3CCOCC3)c2s1
active: [1] 0.59 µM | [2] 0.132 µM | [3] 0.0469 µM | [4] 0.0296 µM | [5] 0.0148 µM | [6] 0.0296 µM | [7] 0.0662 µM | [8] 0.0662 µM | [9] 0.0132 µM | [10] 0.0372 µM | [11] 0.0372 µM | [12] 0.372 µM | [13] 0.105 µM | [14] 0.166 µM | [15] 0.235 µM | [16] 0.105 µM | [17] 0.264 µM | [18] 0.118 µM | [19] 0.0833 µM

CCN(CC)CCNC(=O)c1ccc2nc(-c3ccccc3)c(-c3ccc(CN4CCC(n5c(=O)[nH]c6ccccc65)CC4)cc3)nc2c1
active: [1] 1.18 µM | [2] 14.8 µM | [3] 26.4 µM | [4] 16.6 µM | [5] 0.743 µM | [6] 20.9 µM | [7] 8.33 µM | [8] 20.9 µM | [9] 18.7 µM | [10] 23.5 µM | [20] 0.418 µM | [11] 20.9 µM | [12] 1.05 µM | [13] 10.5 µM | [14] 0.743 µM | [15] 20.9 µM | [16] 8.33 µM | [17] 0.296 µM | [18] 0.59 µM | [19] 0.372 µM

CC(C)CC(=O)Nc1n[nH]c2c1CN(C(=O)C1CCN(C)CC1)C2(C)C
active: [1] 0.0296 µM | [2] 3.32 µM | [3] 4.69 µM | [4] 0.418 µM | [5] 0.743 µM | [6] 16.6 µM | [7] 0.0662 µM | [8] 0.662 µM | [9] 1.87 µM | [10] 1.18 µM | [20] 0.833 µM | [11] 1.18 µM | [12] 1.66 µM | [13] 1.32 µM | [14] 2.09 µM | [15] 4.69 µM | [16] 1.87 µM | [17] 0.935 µM | [18] 1.66 µM | [19] 1.48 µM

CC[C@@H]1C(=O)N(C)c2cnc(Nc3ccc(C(=O)NC4CCC(N5CCN(CC6CC6)CC5)CC4)cc3OC)nc2N1C(C)C (some centres not stated)
active: [1] 0.935 µM | [2] 5.26 µM | [3] 7.43 µM | [4] 3.72 µM | [5] 1.32 µM | [6] 0.264 µM | [7] 1.32 µM | [8] 1.87 µM | [10] 0.209 µM | [20] 0.0148 µM | [11] 0.105 µM | [12] 0.833 µM | [14] 0.166 µM | [15] 2.35 µM | [17] 0.209 µM | [19] 1.66 µM

COC(=O)c1ccc2c(C(=Nc3ccc(N(C)C(=O)CN4CCN(C)CC4)cc3)c3ccccc3)c(O)[nH]c2c1
active: [1] 0.0526 µM | [2] 2.64 µM | [3] 7.43 µM | [4] 9.35 µM | [6] 10.5 µM | [7] 1.18 µM | [8] 14.8 µM | [10] 7.43 µM | [11] 18.7 µM | [14] 2.09 µM | [15] 9.35 µM | [16] 18.7 µM | [17] 0.0469 µM | [18] 0.662 µM

Cc1ccc(-c2ncn(-c3ccc(Nc4nccc(-c5cccc(N6CCOCC6)c5)n4)cc3)n2)cn1
active: [1] 0.0296 µM | [2] 0.469 µM | [3] 2.35 µM | [5] 0.264 µM | [6] 0.662 µM | [7] 0.148 µM | [8] 0.105 µM | [9] 0.132 µM | [10] 0.148 µM | [20] 0.0743 µM | [11] 0.166 µM | [12] 0.132 µM | [13] 0.0526 µM | [14] 0.0833 µM | [15] 0.235 µM | [16] 0.132 µM | [17] 0.132 µM | [18] 0.0935 µM | [19] 0.0296 µM

CC[C@H]1CN2CCc3cc(OC)c(OC)cc3[C@H]2C[C@@H]1C[C@@H]1NCCc2cc(OC)c(OC)cc21
active: [1] 0.264 µM | [2] 0.187 µM | [3] 0.264 µM | [4] 0.105 µM | [5] 0.469 µM | [6] 0.833 µM | [7] 0.0833 µM | [8] 0.187 µM | [9] 0.332 µM | [10] 0.296 µM | [20] 0.059 µM | [12] 0.526 µM | [14] 0.235 µM | [15] 0.296 µM | [16] 0.0935 µM | [17] 0.105 µM | [18] 0.148 µM | [19] 0.148 µM

CCn1cc(-c2ccnc3[nH]c(-c4cccc(CN(C)C)c4)cc23)c(-c2ccc(NC(=O)N(C)C)cc2)n1
active: [1] 0.662 µM | [2] 18.7 µM | [3] 14.8 µM | [4] 8.33 µM | [5] 3.32 µM | [7] 5.26 µM | [8] 20.9 µM | [10] 11.8 µM | [20] 2.09 µM | [12] 0.187 µM | [13] 4.18 µM | [14] 2.96 µM | [15] 18.7 µM | [16] 14.8 µM | [17] 0.935 µM | [19] 1.48 µM
